Compound activity deposited in PubChem by Broad Institute.
IDE exosite inh – displaces the probe from the exo-site of human IDE; purified IDE, FL-6b probe fluorescence polarization; hits give low values; P14735; actives 6.3% (n = 17,000); AID 1259349; z-score at 20 µM;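 active = z-score of -3 or lower, meaning strong loss of probe binding signal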;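 note: His-tagged human IDE residues 42-1019 made in E. coli with 30 nM FL-6b probe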
Target sequence (P14735 42-1019 limits assumed): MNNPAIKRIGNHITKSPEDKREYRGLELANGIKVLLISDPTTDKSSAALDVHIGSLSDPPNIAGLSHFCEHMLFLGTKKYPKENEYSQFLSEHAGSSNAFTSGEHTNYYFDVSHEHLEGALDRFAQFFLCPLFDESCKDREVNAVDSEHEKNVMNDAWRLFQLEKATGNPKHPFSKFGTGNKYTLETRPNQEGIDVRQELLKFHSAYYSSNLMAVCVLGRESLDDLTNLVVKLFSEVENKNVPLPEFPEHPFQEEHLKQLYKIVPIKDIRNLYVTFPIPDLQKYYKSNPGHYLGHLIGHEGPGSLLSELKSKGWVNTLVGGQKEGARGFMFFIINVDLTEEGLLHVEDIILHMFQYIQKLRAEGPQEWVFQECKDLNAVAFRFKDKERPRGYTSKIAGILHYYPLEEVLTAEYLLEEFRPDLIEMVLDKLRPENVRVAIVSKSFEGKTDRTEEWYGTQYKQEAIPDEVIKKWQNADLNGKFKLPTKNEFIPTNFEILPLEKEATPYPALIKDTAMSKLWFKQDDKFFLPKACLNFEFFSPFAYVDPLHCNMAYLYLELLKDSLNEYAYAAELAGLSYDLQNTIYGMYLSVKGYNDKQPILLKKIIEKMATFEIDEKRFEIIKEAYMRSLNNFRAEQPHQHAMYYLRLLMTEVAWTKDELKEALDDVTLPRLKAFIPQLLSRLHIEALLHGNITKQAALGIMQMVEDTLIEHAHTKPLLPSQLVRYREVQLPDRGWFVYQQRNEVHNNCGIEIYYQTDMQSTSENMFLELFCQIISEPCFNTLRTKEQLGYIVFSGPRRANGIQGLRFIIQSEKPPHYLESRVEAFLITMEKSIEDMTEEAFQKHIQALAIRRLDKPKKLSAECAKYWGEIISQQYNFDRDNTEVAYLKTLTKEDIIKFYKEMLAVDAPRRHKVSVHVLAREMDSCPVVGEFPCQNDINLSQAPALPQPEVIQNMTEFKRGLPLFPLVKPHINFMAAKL
Large screens that a line does not name were inactive; ! = a repeat was not active. This is one part of a sample in which hits are shown more often than they occur.

COc1ccc(C[C@H]2CCc3cnnn3COCCNC2=O)cc1	none
O=C1CN(S(=O)(=O)c2cccc(F)c2)C[C@H]2[C@H](c3ccc(C4=CCCC4)cc3)[C@@H](CO)N12	none
O=C(CC1CC1)N1CC(=O)N2[C@@H](CO)[C@H](c3ccc(C#Cc4cccc(F)c4)cc3)[C@@H]2C1	none
COCC(=O)N1CCCCN2[C@H](CO)[C@H](c3ccc(-c4cccc(C)c4)cc3)[C@H]2C1	IDE exosite inh -4.7
O=C(c1ccncc1)N1C[C@@H]2N[C@H](C1)C2c1ccc(/C=C/c2ccccc2)cc1 (some centres not stated)	IDE exosite inh -14!
C[C@H]1CN([C@@H](C)CO)C(=O)c2ccccc2-c2ccccc2CO[C@@H]1CN(C)C(=O)CCC(F)(F)F	none
CCC(=O)N1CC(=O)N2[C@H](CO)[C@@H](c3ccc(-c4ccc(C#N)cc4)cc3)[C@@H]2C1	none
N#C[C@H]1[C@@H](c2ccc(C#Cc3ccccc3F)cc2)[C@H](CO)N1C(=O)C1CCC1	none
Cc1ccc(-c2ccc([C@@H]3[C@H](CO)N4C(=O)CN(C(=O)c5ccccc5)C[C@@H]34)cc2)cc1	none
N#C[C@@H]1[C@H](c2ccccc2C2=CCCC2)[C@H](CO)N1C(=O)C1CCCC1	none
O=C(NC1CCCCC1)N1CC(=O)N2[C@@H](CO)[C@@H](c3ccc(C4=CCCC4)cc3)[C@@H]2C1	none
Cc1ccccc1-c1ccc([C@@H]2[C@@H](CO)N3C(=O)CN(C(=O)Nc4ccccc4)C[C@H]23)cc1	IDE exosite inh -6.1
O=C(Cc1ccncc1)N1C[C@@H]2N[C@H](C1)C2c1ccc(-c2ccccc2)cc1 (some centres not stated)	IDE exosite inh -3.1
COCC(=O)N1CC(=O)N2[C@@H](CO)[C@H](c3ccc(-c4ccncc4)cc3)[C@@H]2C1	none
Cn1cnc(S(=O)(=O)N[C@H]2CC[C@@H](CC(=O)NCC3CCCCC3)O[C@@H]2CO)c1	none
Cc1ccc(-c2ccc([C@@H]3[C@@H](CO)N4C(=O)CN(C(=O)NC(C)C)C[C@H]34)cc2)cc1	none
OC[C@H]1[C@@H](c2ccc(C#CC3(O)CCCC3)cc2)[C@@H]2CN(Cc3ccccc3F)CCCCN12	none
O=C(Nc1ccc2c(c1)OCO2)N1[C@@H]2CNC[C@H]1C2c1ccc(-c2ccncc2)cc1 (some centres not stated)	IDE exosite inh -3.2!
COc1ccc(-c2ccc([C@@H]3[C@H](CO)N4C(=O)CNC[C@@H]34)cc2)cc1	none
COCC(=O)N1CC(=O)N2[C@H](C1)[C@H](c1ccc(-c3ccccc3)cc1)[C@@H]2CO	none
FC(F)(F)c1ccccc1CN1[C@@H]2CNC[C@H]1C2c1ccc(-c2ccncc2)cc1 (some centres not stated)	none
C/C=C/c1ccc([C@H]2[C@@H](CO)N3C(=O)CN(C(=O)Nc4ccc(OC)cc4)C[C@@H]23)cc1	none
Cc1ccccc1S(=O)(=O)N1[C@H](C#N)[C@@H](c2ccccc2)[C@@H]1CO	none
O=C(O)C[C@@H]1C[C@@H]2c3cc(NC(=O)Nc4ccc(C(F)(F)F)cc4)ccc3O[C@@H]2[C@H](CO)O1	none
C/C=C/c1ccc([C@H]2[C@H]3CN(C(=O)c4cnccn4)CC(=O)N3[C@H]2CO)cc1	none
COc1ccc2c3c(n(C)c2c1)[C@@H](CO)N(Cc1ccc(Cl)cc1)CC31CN(C(=O)NC(C)C)C1	none
O=C(c1cccnc1)N1CC(=O)N2[C@H](C1)[C@@H](c1ccc(-c3ccc(F)cc3)cc1)[C@@H]2CO	none
COc1cccc(CN2CC3(CCN(S(C)(=O)=O)CC3)c3c(n(C)c4cc(OC)ccc34)[C@@H]2CO)c1	none
O=C(c1cnccn1)N1CC(=O)N2[C@H](CO)[C@@H](c3ccc(C#CCc4ccccc4)cc3)[C@H]2C1	none
O=C(CC1CC1)N1CC(=O)N2[C@H](CO)[C@H](c3ccc(C#Cc4cccc(F)c4)cc3)[C@@H]2C1	IDE exosite inh -3.2
COc1ccc2c3c([nH]c2c1)[C@@H](CO)N(C(=O)Nc1ccc(F)cc1)CC31CN(S(=O)(=O)c2ccc(C)cc2)C1	none
Cc1ccccc1-c1ccc([C@H]2[C@H](CO)N3C(=O)CN(C(=O)Nc4cccc(F)c4)C[C@@H]23)cc1	IDE exosite inh -3
O=C(c1cccnc1)N1CC(=O)N2[C@@H](CO)[C@H](c3ccc(-c4ccc(F)cc4)cc3)[C@@H]2C1	none
O=C(CC1CC1)N1CC(=O)N2[C@H](CO)[C@@H](c3ccc(C#Cc4cccc(F)c4)cc3)[C@H]2C1	none
O=C(CC1CC1)N1CC(=O)N2[C@H](C1)[C@H](c1ccc(C#Cc3cccc(F)c3)cc1)[C@@H]2CO	none
O=C(c1cccnc1)N1CC(=O)N2[C@H](C1)[C@H](c1ccc(C#CCC3CCCC3)cc1)[C@@H]2CO	none
COc1ccccc1S(=O)(=O)N1C[C@@H]2N[C@H](C1)C2c1ccc(-c2ccccc2C)cc1 (some centres not stated)	IDE exosite inh -7.9!
COCC#Cc1ccc([C@@H]2[C@H](CO)N3CCCCN(C(=O)NC4CCCC4)C[C@@H]23)cc1	none
O=C(Nc1ccc(-c2ccccc2)cc1)[C@@H]1[C@@H](CO)[C@@H]2Cn3c(cccc3=O)[C@@H]2N1CC1CCOCC1	none
CC(C)NC(=O)N1[C@H](CO)[C@@H](c2ccc(C#CC3CC3)cc2)[C@@H]1C#N	none
COCC(=O)N1CC(=O)N2[C@@H](CO)[C@H](c3ccc(-c4ccccc4F)cc3)[C@@H]2C1	none
COc1cccc(C(=O)Nc2ccc3c(c2)OC[C@@H](C)N(CCc2ccccc2)C[C@H](C)[C@@H](OC)CN(C)C3=O)c1	none
COc1cccc(-c2ccc([C@H]3[C@H]4CN(C(=O)NC(C)C)CCCCN4[C@H]3CO)cc2)c1	IDE exosite inh -10
CC[C@@H]1C/C=C\C[C@H](c2ccc(OC)cc2OC)NC(=O)[C@H](C)CC(=O)N1	none
CCC(=O)N1CC(=O)N2[C@H](CO)[C@@H](c3ccc(-c4ccccc4F)cc3)[C@@H]2C1	IDE exosite inh -5.2
COCC(=O)N1CC(=O)N2[C@@H](CO)[C@@H](c3ccc(Br)cc3)[C@@H]2C1	none
O=C(Cc1ccccc1)N1CC(=O)N2[C@@H](CO)[C@H](c3ccc(C#Cc4ccccc4)cc3)[C@@H]2C1	none
CCCC#Cc1ccc([C@@H]2[C@H](CO)N3CCCCN(S(=O)(=O)CC)C[C@@H]23)cc1	IDE exosite inh -3.04
C[C@H](CO)N1C[C@H](C)[C@H](CN(C)C(=O)Nc2ccc3c(c2)OCO3)OCc2ccccc2-c2c(n(C)c3ccccc23)C1=O	none
Cn1cnc(S(=O)(=O)N2CCCCN3[C@@H](CO)[C@@H](c4ccc(-c5ccccc5F)cc4)[C@@H]3C2)c1	IDE exosite inh -5.63
N#C[C@H]1N[C@@H](CO)[C@H]1c1ccc(C#Cc2ccccc2F)cc1	IDE exosite inh -4
COc1ccc(-c2ccc([C@@H]3[C@@H](CO)N4C(=O)CN(C(=O)C5CCOCC5)C[C@@H]34)cc2)cc1	none
C/C=C/c1ccc(C2[C@@H]3CN(C(=O)Cc4ccncc4)C[C@H]2N3)cc1 (some centres not stated)	none
O=C(Cc1ccccn1)N1CC(=O)N2[C@H](C1)[C@@H](c1ccc(C#CC3CC3)cc1)[C@@H]2CO	IDE exosite inh -3.08
CN(C[C@H]1N[C@@H](CO)[C@@H]1c1ccc(C2=CCCC2)cc1)C(=O)c1ccccn1	none
COc1ccccc1S(=O)(=O)N1C[C@@H]2N[C@H](C1)C2c1ccc(-c2cccnc2)cc1 (some centres not stated)	none
CCCC#Cc1ccc([C@@H]2[C@H](CO)N3C(=O)CN(C(=O)NCCC)C[C@@H]23)cc1	none
N#C[C@H]1[C@H](c2ccc(C#Cc3ccccc3F)cc2)[C@@H](CO)N1C(=O)C1CC1	none
CC(C)(O)C#Cc1ccc([C@H]2[C@@H](CO)N3CCCCN(C(=O)c4cccc(F)c4)C[C@@H]23)cc1	none
